Source: PubChem BioAssay
Unmarked numbers belong to inactive results.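 How the source made its calls: active means RAM network inhibition above 8.4% in each of two replicates, 3 SD over the compound average; inconclusive means above 8.4% inhibition in only one replicate; inactive means 8.4% inhibition or less in each replicate.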

Test: RAM signaling pathway blockade in yeast – S. cerevisiae, Pdr1DBD-CYC8 efflux-inhibited sensitized strain, primary screen (AID 1298);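 further: 0% = DMSO untreated cells without growth and 100% = 10 µM 1-NA-PP1 full growth; higher means more yeast growth rescued from 5-FOA killing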
Settings: S. cerevisiae cbk1-as DSE1-URA3 strain, 5-FOA growth OD615, 2 d; at 50 µM; hits give high values

| SMILES | RAM network inhibition [%] |
| --- | --- |
| COc1ccc2cc(CCNC(=O)c3c(-c4ccccc4Cl)noc3C)c(=O)[nH]c2c1 | 4.72 |
| CCOc1ccc(S(=O)(=O)N2CCN(S(=O)(=O)c3ccc(OCC)cc3)C(C)C2)cc1 (centres undefined) | 6.32 |
| Cc1occc1-c1nnc(SCCCC(=O)c2ccc(F)cc2)n1C | 6.28 |
| Cc1ccc(CCN2CC(C(=O)NCc3cccnc3)CC2=O)cc1 (centres undefined) | -0.99 |
| COc1ccccc1OCC(=O)Nc1ccc(S(=O)(=O)N2CCCCCC2)cc1 | 10.1 |
| CCN(c1ccccc1)S(=O)(=O)c1ccc(N)cc1 | 2.68 |
| CCOc1cccc(C(=O)Nc2nnc(-c3ccco3)s2)c1 | 2.28 |
| c1ccc2c(c1)CCCN2c1nc2ccccc2n2cnnc12 | 4.1 |
| O=C(CN1CCN(c2ccccc2F)CC1)c1ccc2cc[nH]c2c1 | 0.99 |
| Cc1cccc(OCc2nnc(SCC(=O)NCCc3ccccc3)o2)c1 | 1.99 |
| C=C(C)c1cccc(C(C)(C)NC(=O)N2CCN(c3ccccn3)CC2)c1 | 1.43 |
| Cc1ccc(S(=O)(=O)NCc2ccco2)cc1C | 2.42 |
| COc1ccc(C(=O)NCC(c2cccnc2)N2CCN(c3ccccc3)CC2)cc1OC (centres undefined) | 2.74 |
| O=C(Cn1ncc2c1-c1ccccc1OC2)Nc1ccc(S(=O)(=O)N2CCCCC2)cc1 | 4.53 |
| CC1CCCN(c2ncnc3c2cnn3-c2ccc(Cl)cc2)C1 (centres undefined) | 4.37 |
| CCOC(=O)N1CCC(NC(=O)C2CCCCN2S(=O)(=O)c2ccc(F)cc2)CC1 (centres undefined) | -0.16 |
| CC1NC(=O)NC1CCCCC(=O)O (centres undefined) | 2.65 |
| CCc1ccc(NC(=O)C2CC=CCC2C(=O)O)cc1 (centres undefined) | 4.12 |
| CCN(CCCNC(=O)Cn1cc2c(n1)CCCC2)c1cccc(C)c1 | 4.45 |
| O=C(NC1CCCCCCC1)C1CCC(CNc2c(N3CCCC3)c(=O)c2=O)CC1 (centres undefined) | 4.83 |

| SMILES | RAM network inhibition [%] |
| --- | --- |
| CNC(=O)CN1C(=O)c2ccccc2S1(=O)=O | 2.32 |
| O=C(O)CCC(C(=O)O)n1c(O)c(C2=c3ccccc3=NC2=O)sc1=S (centres undefined) | -0.11 |
| CCOc1ccccc1NC(=O)C1CCN(S(=O)(=O)c2ccc(OC)c(OC)c2)CC1 | 0.83 |
| Cc1cc(C)c(S(=O)(=O)Nc2nnc(C)s2)c(C)c1 | 8.49 |
| Cc1ccc(C(c2sc3nc(C)nn3c2O)N2CCN(CCO)CC2)cc1 (centres undefined) | 4.52 |
| CCN(CC)C(=O)c1sc(NC(=O)c2ccoc2C)c(C(=O)OC)c1C | 7.43 |
| Cc1oc2c(c1C(=O)NC(Cc1c[nH]c3ccccc13)C(=O)O)CCCC2 (centres undefined) | 0.1 |
| COc1cccc(C2NC(=O)NC(O)(C(F)(F)F)C2C(=O)c2cccnc2)c1OC (centres undefined) | 0.92 |
| Cc1noc(C)c1S(=O)(=O)N(CC(=O)Nc1ccc2c(c1)OCO2)c1ccc(C(C)C)cc1 | -0.06 |
| COc1ccc(C2CC(=O)N3CN(c4ccc(C)c(Cl)c4)CSC3=C2C#N)cc1 (centres undefined) | -1.96 |
| O=C(Cc1cccs1)N1CCN(c2ccccn2)CC1 | 2.55 |
| O=C(O)CC1C(=O)NCCN1CCCc1ccccc1 (centres undefined) | -1.48 |
| CCCCN(CC)CCNC(=O)Cn1cnc2sc(C)c(S(=O)(=O)N3CCOCC3)c2c1=O | 0.78 |
| CC1(C)C(C#N)=C(N)OC2=C1C(=O)CCC2 | 1.3 |
| CCc1nnc(NC(=O)c2ccc(S(=O)(=O)N3CCOCC3)cc2)s1 | 9.48 |
| Cc1ccnc(N2C(=O)c3ccccc3C2Nc2ccccc2Cl)c1 (centres undefined) | 12.8 |
| CCCCOC(=O)Nc1ccc(S(=O)(=O)Nc2cc(C)nc(C)n2)cc1 | 6.71 |
| O=C1Nc2cc(Cl)cnc2N2CCCC12 (centres undefined) | 0 |
| CCn1c(-c2ccccc2O)n[nH]c1=S | 0.81 |
